Test results published in the supplement of paper PMC3342239.
Where a name gives a salt, the structure may show the parent alone.

System: Saccharomyces cerevisiae
Assay: fraction of cells in G1 phase (DNA content, flow cytometry); higher = more cells with unreplicated DNA (G1 delay)
Conditions: temperature: 30 C; YPD; JTY2953 pdr5 snq2 (sensitized); drug added to: cultures diluted from stationary phase; 6-7 h
Method in brief: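 S. cerevisiae grown in YPD at 30°C was exposed to library drugs. In one setup, overnight sensitized JTY2953 cultures were diluted 1∶200, given a final 20 µg/ml and fixed after 6–7 h, while other runs dosed dividing JTY2953 with fixation 6 h later or BY4741 with fixation 4.33 h later. Cells were ethanol-fixed, stained with SYTOX Green and analysed by flow cytometry at 10,000 events. The G1 fraction is the area of the Dean-Jett-Fox G1 peak divided by the summed G1 and G2/M areas.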

Row | SMILES | fraction of cells in G1 phase
1 | Cc1ccc(NC(=O)c2ccc(CN3CCN(C)CC3)cc2)cc1Nc1nccc(-c2cccnc2)n1 [Imatinib] (40.5173 µM) | 0.52
2 | CC(=O)[C@@]1(O)CC[C@H]2[C@@H]3CCC4=CC(=O)CC[C@]4(C)[C@H]3CC[C@@]21C [17- hydroxyprogesterone] (60.5196 µM) | 0.515
3 | CCN1CCC[C@H]1CNC(=O)c1cc(S(N)(=O)=O)ccc1OC [Sulpiride s (-)] (58.5768 µM) | 0.482
4 | C[C@]12CC[C@@H]3c4ccc(O)cc4CC[C@H]3[C@@H]1CC[C@@H]2O [Estradiol] (73.4239 µM) | 0.58
5 | CC(C)C[C@H](NC(=O)[C@@H](Cc1c[nH]c2ccccc12)NC(=O)[C@H](Cc1ccc(O)cc1)NC(=O)[C@H](CO)NC(=O)[C@H](Cc1c[nH]c2ccccc12)NC(=O)[C@H](Cc1c[nH]cn1)NC(=O)[C@@H]1CCC(=O)N1)C(=O)N[C@@H](CCCNC(=N)N)C(=O)N1CCC[C@H]1C(=O)NCC(N)=O [Triptorelin] (15.2499 µM) | 0.468
6 | CC(=O)O[C@H]1C(=O)[C@@]2(C)[C@H]([C@H](OC(=O)c3ccccc3)[C@]3(O)C[C@H](OC(=O)[C@H](O)[C@@H](NC(=O)c4ccccc4)c4ccccc4)C(C)=C1C3(C)C)[C@]1(OC(C)=O)CO[C@@H]1C[C@@H]2O [Taxol] (23.4212 µM) | 0.481
7 | CCCCCN(C)CCC(O)(P(=O)(O)O)P(=O)(O)O [Ibandronate] (62.65 µM) | 0.474
8 | NC[C@H]1CC[C@H](C(=O)O)CC1 [Tranexamic acid] (127.226 µM) | 0.504
9 | CC(C)(CO)[C@@H](O)C(=O)NCCC(=O)O [Pantothenic acid] (91.2244 µM) | 0.484
10 | C[C@H]1C[C@H]2[C@@H]3CCC4=CC(=O)C=C[C@]4(C)[C@@]3(F)[C@@H](O)C[C@]2(C)[C@@]1(O)C(=O)CO [Betamethasone] (39.6353 µM) | 0.508
11 | CCC1=C[C@@H]2CN(C1)Cc1c([nH]c3ccccc13)[C@@](C(=O)OC)(c1cc3c(cc1OC)N(C)[C@H]1[C@@](O)(C(=O)OC)[C@H](OC(C)=O)[C@]4(CC)C=CCN5CC[C@]31[C@@H]54)C2 [Vinorelbine] (25.6755 µM) | 0.481
12 | C[C@]12CCC(=O)C=C1CC[C@@H]1[C@@H]2[C@@H](O)C[C@@]2(C)[C@H]1CC[C@]2(O)C(=O)CO [Hydrocortisone] (55.1769 µM) | 0.483
13 | COc1ccc(Cl)cc1C(=O)NCCc1ccc(S(=O)(=O)NC(=O)NC2CCCCC2)cc1 [Glyburide] (40.4847 µM) | 0.531
14 | CN(C)c1ccc(O)c2c1C[C@H]1C[C@H]3[C@H](N(C)C)C(=O)C(C(N)=O)=C(O)[C@@]3(O)C(=O)C1=C2O [Minocycline HCl] (43.717 µM) | 0.51
15 | CC1(C)[C@H](C(=O)O)N2C(=O)C[C@H]2S1(=O)=O [Sulbactam] (85.7469 µM) | 0.477
16 | N=C(N)NC(=O)c1nc(Cl)c(N)nc1N [Amiloride] (75.1597 µM) | 0.516
17 | Cn1c(=O)c2[nH]cnc2n(C)c1=O [Aminophylline] (111.008 µM) | 0.49
18 | COc1cc([C@@H]2c3cc4c(cc3[C@@H](O[C@@H]3O[C@@H]5CO[C@@H](C)O[C@H]5[C@H](O)[C@H]3O)[C@H]3COC(=O)[C@H]23)OCO4)cc(OC)c1O [Etoposide] (33.9806 µM) | 0.496
19 | CN1CCCCC1CCN1c2ccccc2Sc2ccc([S+](C)[O-])cc21 (stereo not drawn) [Mesoridazine besylate] (51.7354 µM) | 0.476

Row | SMILES | fraction of cells in G1 phase
20 | CO/N=C(\C(=O)N[C@@H]1C(=O)N2C(C(=O)O)=C(COC(C)=O)CS[C@H]12)c1csc(N)n1 [Cefotaxime acid] (43.9106 µM) | 0.485
21 | CN(CCOc1ccc(CC2SC(=O)NC2=O)cc1)c1ccccn1 (stereo not drawn) [Rosiglitazone maleate] (42.2386 µM) | 0.574
22 | COC(=O)c1ccccc1O [Methyl salicylate] (131.448 µM) | 0.513
23 | Nc1ncnc2c1ncn2[C@@H]1O[C@H](CO)[C@@H](O)[C@@H]1O [Vidarabine] (74.8374 µM) | 0.481
24 | Cc1ncc([N+](=O)[O-])n1CCO [Metronidazole] (116.852 µM) | 0.422
25 | C[C@H]1O[C@@H](n2cc(F)c(=O)[nH]c2=O)[C@H](O)[C@@H]1O [Doxifluridine] (81.2358 µM) | 0.479
26 | CCCN[C@H]1CCc2nc(N)sc2C1 [Pramipexole] (94.6382 µM) | 0.48
27 | C=CCc1ccccc1OCC(O)CNC(C)C (stereo not drawn) [Alprenolol HCl] (80.2066 µM) | 0.52
28 | C1COC(NC(C2CC2)C2CC2)=N1 [Rilmenidine hemifumarate] (110.956 µM) | 0.483
29 | CN1CCN(c2c(F)cc3c(=O)c(C(=O)O)cn(CCF)c3c2F)CC1 [Fleroxacin] (54.1497 µM) | 0.479
30 | Cc1c(O)cccc1C(=O)N[C@@H](CSc1ccccc1)[C@H](O)CN1C[C@H]2CCCC[C@H]2C[C@H]1C(=O)NC(C)(C)C [Nelfinavir Mesylate] (30.1249 µM) | 0.487
31 | CCOC(=O)[C@H](CCc1ccccc1)N[C@@H](C)C(=O)N1CCC[C@H]1C(=O)O [Enalapril] (53.127 µM) | 0.511
32 | NS(=O)(=O)c1cc2c(cc1Cl)NC(C(Cl)Cl)NS2(=O)=O (stereo not drawn) [Trichloromethiazide] (52.5406 µM) | 0.494
33 | COc1cc2c3cc1Oc1cc(ccc1O)C[C@@H]1c4c(cc(OC)c(O)c4Oc4ccc(cc4)C[C@@H]3N(C)CC2)CC[N+]1(C)C [Tubocurarine Cl  (+)] (32.8004 µM) | 0.464
34 | Cc1c(-c2cnccn2)ssc1=S [Oltipraz] (88.3617 µM) | 0.503
35 | c1ccc([C@H]2CN3CCSC3=N2)cc1 [Levamisole HCl] (97.8973 µM) | 0.488
36 | CC(C)(O/N=C(\C(=O)N[C@@H]1C(=O)N2C(C(=O)[O-])=C(C[n+]3ccccc3)CS[C@H]12)c1csc(N)n1)C(=O)O [Ceftazidime] (36.5909 µM) | 0.486
37 | COc1ccc2[nH]c([S+]([O-])Cc3ncc(C)c(OC)c3C)nc2n1 (stereo not drawn) [Tenatoprazole] (57.7349 µM) | 0.486
38 | CC1(C)S[C@@H]2[C@H](NC(=O)[C@H](N)c3ccccc3)C(=O)N2[C@H]1C(=O)O [Ampicillin trihydrate] (57.2391 µM) | 0.497
